According to PubChem BioAssay (NCATS):
Results filed as inconclusive are left out. Entries that show only a call come without a potency. Active and inactive are the calls of the source. Calls come from the whole dose curve; as a rule, active = well fitted activation curve with a large enough effect; inconclusive = small, poorly fitted or top-dose-only effect; inactive = flat fitted curve, though single readings scatter.
Potency is the fitted concentration of half-maximal effect.

Test: Cellular Toxicity (caspase-3) H-4-II-E (AID 663);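 for caspase-3 activation: cells exposed to compound for 16 hr before readout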
Conditions: H-4-II-E rat hepatoma; Potency: caspase-3 activation; series mostly up to 92.2 µM
Source text: NIH Chemical Genomics Center [NCGC]
NIH Molecular Libraries Screening Centers Network [MLSCN]
National Institutes of Environmental Health Sciences [NIEHS]
National Toxicology Program [NTP]
We have developed a 1536-well cell-based assay for quantitative high throughput screening (qHTS) against a number of cell lines to determine in vitro caspase 3/7 of small molecules. This particular assay uses the H-4-II-E cell line which is derived from rat hepatoma.
NCGC Assay Protocol Summary:
The Caspase-Glo 3/7 assay (Promega) is a homogeneous method to measure caspase-3 and caspase-7 activities in cultured cells. The quantitation of caspase 3/7 activity is based on the cleavage of a peptide-aminoluciferin substrate. After caspase cleaves the substrate the free aminoluciferin is liberated and serves as the substrate of luciferase, which generates the light. The luminescent signal is proportional to amount of caspase 3/7 activity present.
Using the Caspase-Glo 3/7 assay, the amount of caspase 3/7 activity was measured in the H-4-II-E cell line with complete culture medium following compound treatment for 16 hours. The assay was performed in opaque white 1536-well plates. In the screen, tamoxifen and doxorubicin were used as positive controls. Library compounds were measured for their ability to cause the activation of caspase 3/7 in the cell line, as reflected by an increase in luminescence signal, in a concentration-dependent manner. Data were normalized to the controls for basal activity (DMSO only) and 100% stimulation (100 uM tamoxifen). AC50 values were determined from concentration-response data modeled with the standard Hill equation.
qHTS protocol for caspase 3/7 assay in H-4-II-E cells
[Step] [Parameter] [Value] [Description]
1. Reagent; 5 uL; 1500 H-4-II-E cells/well
2. Time; 5 hr; 37 °C incubation
4. Controls; 23 nL; Tamoxifen 0.23 uM to 100 uM & Doxorubicin 7.0 pM to 100 uM
5. Time; 16 hr; 37 °C incubation
6. Reagent; 5 uL; Caspase-Glo 3/7 reagent
7. Time; 20 min; Room Temperature
8. Detection; Luminescence; Viewlux plate reader
Keywords: caspase 3/7, apoptosis, H-4-II-E cell line, luminescence, NTPHTS, NTPHTS_NCGC, NIEHS, EPA, DSSTox, MLSMR, MLSCN, NIH Roadmap, qHTS, NCGC
With `O=C=Nc1ccc(Cl)c(Cl)c1` the Potency was “inactive”.
In the case of `O=C(O)/C=C/c1ccc(/C=C/C(=O)O)cc1`, the Potency is reported as “inactive”.
For `O=[N+]([O-])c1ccccc1Nc1ccccc1`, the Potency was “inactive”.
For `O=C(OCC1CO1)C1CCCCC1C(=O)OCC1CO1` (stereo not given), the Potency was “inactive”.
With `CC1=C(/C=C/C(C)=C/C=C/C(C)=C/C=O)C(C)(C)CCC1` the Potency was 31.6 µM (active).
In the case of `c1ccc(CSCc2ccccc2)cc1`, the Potency is reported as “inactive”.
In the case of `O=CC(=O)c1ccccc1`, the Potency is reported as “inactive”.
With `Cc1ccc(N)cc1[N+](=O)[O-]` the Potency was “inactive”.
For `N=C1C=CC(=C(c2ccc(N)cc2)c2ccc(N)cc2)C=C1`, the Potency was “inactive”.
For `CCCCCCc1ccc(-c2ccc(C#N)cc2)cc1`, the Potency was “inactive”.
With `CCCCC(CC)COP(=O)(OCC(CC)CCCC)OCC(CC)CCCC` (stereo not given) the Potency was “inactive”.
In the case of `Brc1cc(Br)c(Oc2cc(Br)c(Br)cc2Br)cc1Br`, the Potency is reported as “inactive”.
In the case of `CCN(CC)c1ccc(N)cc1`, the Potency is reported as “inactive”.
For `S=C(NC1CCCCC1)NC1CCCCC1`, the Potency was “inactive”.
With `O=C(OCc1ccccc1)c1ccccc1O` the Potency was “inactive”.
For `c1ccc2c(c1)ccc1ccccc12`, the Potency was “inactive”.
In the case of `c1ccncc1`, the Potency is reported as “inactive”.
In the case of `CCNC(=S)NCC`, the Potency is reported as “inactive”.
With `CCCCCCN` the Potency was “inactive”.
With `Oc1cc2c(cc1O)[C@H]1c3ccc(O)c(O)c3OC[C@@]1(O)C2` the Potency was “inactive”.
For `C=CC(C)(O)CCCC(C)CCCC(C)CCCC(C)C` (stereo not given), the Potency was “inactive”.
In the case of `C=CC(=O)CC`, the Potency is reported as “inactive”.
In the case of `Brc1cc(Oc2cc(Br)c(Br)c(Br)c2Br)c(Br)c(Br)c1Br`, the Potency is reported as “inactive”.
For `CCCCCCCCC1CO1` (stereo not given), the Potency was “inactive”.
For `CCCCOC(=O)COc1ccc(Cl)cc1Cl`, the Potency was “inactive”.
For `CC(C)COC(=O)COc1cc(Cl)c(Cl)cc1Cl`, the Potency was “inactive”.
In the case of `CC/C=C/C/C=C/C/C=C/CCCCCCCC(=O)OCC`, the Potency is reported as “inactive”.
In the case of `CC(=O)OCc1ccc2c(c1)OCO2`, the Potency is reported as “inactive”.
In the case of `CCC(Cl)CC(Cl)C(Cl)C(Cl)C(Cl)C(C)Cl` (stereo not given), the Potency is reported as “inactive”.
In the case of `Nc1cc(C(=O)O)c(O)c(S(=O)(=O)O)c1`, the Potency is reported as “inactive”.
For `NC(=O)c1ccc([N+](=O)[O-])cc1`, the Potency was “inactive”.
With `CC(/C=C/C=C(C)/C=C/C(=O)O)=C\C=C\C=C(C)\C=C\C=C(C)\C=C\C(=O)O` the Potency was “inactive”.
In the case of `O=C1c2ccccc2C(=O)C1(O)O`, the Potency is reported as “inactive”.
For `O=[N+]([O-])c1ccc(F)cc1F`, the Potency was “inactive”.
In the case of `Nc1ccc2c(c1)C(=O)c1ccccc1C2=O`, the Potency is reported as “inactive”.
For `CN(C)c1ccc(Cc2ccc(N(C)C)cc2)cc1`, the Potency was “inactive”.
With `COc1cc(-c2ccc(N=C=O)c(OC)c2)ccc1N=C=O` the Potency was “inactive”.
With `c1c[nH]cn1` the Potency was “inactive”.
With `Cc1cc2nc(N)sc2cc1C` the Potency was “inactive”.
In the case of `Cc1ccc(O)c(N)c1`, the Potency is reported as “inactive”.
